Inconclusive results are not listed. Calls of active or inactive are those of the source. Unless noted, the call rests on the fitted dose curve.

Assay [1] concerns the target Gonadotropin-releasing hormone receptor (Homo sapiens) (UniProt P30968). As to the kind of experiment: Human gonadotropin-releasing hormone receptor (GnRHR) small molecule agonists, calcium flux assay in GnRHR-HEK293 cells (AID 1920063). Further: nearly all actives have a fitted effect of over 35% in size. In outline:
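HEK293 cells stably expressing human GnRHR were dye-loaded for 1 h at 37 C. Compound was added in agonist mode and fluorescence (Ex/Em 480/540) recorded kinetically for 3 min. Fifteen concentrations, triplicates.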

The target of assay [2] is KiSS-1 receptor (Homo sapiens) (UniProt Q969F8). As to the kind of experiment: Human kisspeptin (KISS1R) small molecule agonists, calcium flux assay in KISS1R-HEK293 cells (AID 1920064; active means well fitted activation curve with a large enough effect in the repeat runs). A digest of the protocol:
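HEK293 cells stably expressing human KISS1R were loaded with calcium dye for 1 h at 37 C, then given compound; fluorescence (Ex/Em 480/540) was read kinetically for 3 min. Fifteen concentrations, triplicate.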
For orientation: A change in cytosolic calcium serves as a functional read-out for many receptors and channels.

Assay [3] can be described thus: G protein-coupled receptor (GPCR) small molecule agonists, calcium flux assay: HEK293 wild type cell line counter screen (AID 1920065). A digest of the protocol: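 Wild-type HEK293 cells plated 18 h, loaded with calcium dye 1 h at 37 C, then compounds added in agonist mode (ATP as positive control). Kinetic fluorescence Ex/Em 480/540 recorded 3 min at 1 sec intervals; 15 concentrations, triplicate.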

The nature of assay [4]: p53 small molecule agonists, cell-based qHTS assay with human liver microsomes (AID 1963577).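 Further: p53 response element beta-lactamase reporter cells with liver microsomes plus NADPH.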 A digest of the protocol:
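p53RE-bla cells; 5 h settle, 37 C/5% CO2; cpd + HLM 0.5 mg/mL + NADPH 0.5 mg/mL (final); 16 h 37 C; LiveBLAzer 2 h RT dark; fluorescence readout.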
(Quantitative high-throughput screening tests each substance at several concentrations.)

Assay [5] is described as follows: p53 small molecule agonists, cell-based qHTS assay with rat liver microsomes (AID 1963578). In outline:
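Rat liver microsome activation: microsomes 0.5 mg/mL, NADPH 0.5 mg/mL final; p53RE-bla cells, 16 h 37 C; LiveBLAzer readout, 2 h RT dark.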

Assay [6] can be described thus: p53 small molecule agonists, cell-based qHTS assay with human liver microsomes: qHTS cell viability counter screen (AID 1963579). Further: nearly all actives have a fitted effect of over 45% in size. In outline: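 Luminescent CellTiter-Glo read-out, 30 min at room temperature, gauged cytotoxicity in p53RE-bla cells exposed 16 h at 37 C to DMSO-dissolved compounds with metabolic activation by human liver microsomes and NADPH, each 0.5 mg/mL final.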

Assay [7] can be described thus: p53 small molecule agonists, cell-based qHTS assay with rat liver microsomes: qHTS cell viability counter screen (AID 1963580). Further: nearly all actives have a fitted effect of over 45% in size. In outline:
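p53RE-bla HCT-116 cells (4,000/well) rested 5 h at 37 C, then given Tox21 compounds in DMSO with rat liver microsomes (0.5 mg/mL final) plus NADPH (0.5 mg/mL final) for 16 h at 37 C. Viability read by CellTiter-Glo luminescence after 30 min at room temperature.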

The nature of assay [8]: p53 small molecule agonists, cell-based qHTS assay: qHTS cell viability counter screen (AID 1963581). Further: nearly all actives have a fitted effect of over 45% in size. In outline: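 p53RE-bla HCT-116 cells, compounds added 5 h after plating and incubated 16 h at 37 C. Cytotoxicity measured in the same wells as intracellular ATP by CellTiter-Glo luminescence after 30 min at room temperature.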
Assay [9] in a line: p53 small molecule agonists, cell-based qHTS assay (AID 1963582; active means well fitted activation curve with a large enough effect in the signal ratio in the repeat runs, not every such curve was filed as active; the % refers to the signal ratio). In outline: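 p53RE-bla reporter cells, compounds added in DMSO after 5 h plating, incubated 16 h at 37 C. Beta-lactamase read via 2 h room-temperature LiveBLAzer B/G FRET substrate, fluorescence intensity.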
In assay [10] the target is 5-hydroxytryptamine receptor 2A (Homo sapiens) (UniProt P28223). As to the kind of experiment: 5-hydroxytryptamine receptor 2A (HTR2A) small molecule antagonists, cell-based qHTS assay (AID 1963586). Further: nearly all actives have a fitted effect of over 45% in size. A digest of the protocol:
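Antagonist-mode intracellular calcium assay: DOI (4 nM) added after 5 min compound pre-incubation at room temperature to dye-loaded HTR2A-CHO cells. Fluorescence followed for 3 min, sampled every second.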

Assay [11] shares this target. As to the kind of experiment: 5-hydroxytryptamine receptor 2A (HTR2A) small molecule agonists, cell-based qHTS assay (AID 1963587). Further: nearly all actives have a fitted effect of over 30% in size. Further: potency means the concentration at half of the fitted maximal effect. A digest of the protocol:
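HTR2A-CHO cells, plated 18 h at 37 C/5% CO2, dye-loaded 1 h at 37 C; compounds in DMSO added by pin tool (agonist mode). Intracellular calcium flux read as kinetic fluorescence on FDSS over 2 min at 1 s intervals.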

Assay [12] deals with Muscarinic acetylcholine receptor M1 (Homo sapiens) (UniProt P11229). As to the kind of experiment: Cholinergic receptor muscarinic 1 (CHRM1) small molecule agonists, cell-based qHTS assay (AID 1963589). Further: nearly all actives have a fitted effect of over 35% in size. In outline:
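CHO cells stably expressing human CHRM1 were loaded with calcium dye for 1 h at 37 C, then compound was added in agonist mode. Intracellular calcium fluorescence was followed kinetically at 1 s intervals. Fifteen concentrations were tested in three independent runs.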

Assay [13] can be described thus: cAMP Responsive Elements (CRE) small molecule agonists, cell-based qHTS assay (AID 1963590). A digest of the protocol: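 CRE-bla HEK 293T cells, 2,000/well in DMEM with 10% dialyzed FBS and 25 mM HEPES, pre-incubated 18 h at 37 C, then exposed to compound 3 h at 37 C. Beta-lactamase reporter read with LiveBLAzer B/G FRET substrate after 2 h at room temperature.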

Assay [14] is described as follows: cAMP Responsive Elements (CRE) small molecule antagonists, cell-based qHTS assay (AID 1963591; active means well fitted inhibition curve with a large enough effect in the signal ratio in the repeat runs, not every such curve was filed as active; the % refers to the signal ratio). In outline: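 CRE-bla HEK293T cells plated 18 h, then given compound plus NKH477 at 0.25 uM final for 3 h at 37C. Beta-lactamase reporter read with LiveBLAzer B/G FRET substrate after 2 h at room temperature.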
Assay [15] has as its target Beta-2 adrenergic receptor (Homo sapiens) (UniProt P07550). Briefly: Adrenergic beta2 receptor (ADRB2) small molecule antagonists, cell-based qHTS assay (AID 1963592). Further: series mostly up to about 92 µM; nearly all actives have a fitted effect of over 50% in size. In outline: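 Cells (CHO, stable ADRB2 overexpression) incubated 18-20hr at 37C; compounds added from DMSO; agonist mix (1nM isoproterenol, 100uM IBMX, 25uM Ro-20-1724) added; 0.5hr RT; d2-cAMP and anti-cAMP-cryptate added; 1hr RT; 665/615 nm read.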

Assay [16] shares this target. Briefly: Adrenergic beta2 receptor (ADRB2) small molecule agonists, cell-based qHTS assay (AID 1963593).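 Further: CHO cells stably overexpressing human ADRB2.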 A digest of the protocol: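 CHO cells stably over-expressing ADRB2 were plated overnight at 37C, then dosed with compounds plus a stimulation mix containing 100uM IBMX and 25uM Ro-20-1724 for 0.5hr at room temperature. cAMP was measured by HTRF competition, 1hr.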

Assay [17] addresses D(2) dopamine receptor (Homo sapiens) (UniProt P14416). As to the kind of experiment: Dopamine D2 receptor (DRD2) small molecule antagonists, cell-based qHTS assay (AID 1963595; active means well fitted inhibition curve with a large enough effect in the signal ratio in the repeat runs, with a control signal flat; the % refers to the signal ratio). In outline: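 Antagonist mode in DRD2-HEK293 cells: after compound addition with 0.1 mM Ro20-1724, cells received quinpirole (12 nM) and NKH477 (200 nM) for 30 min at room temperature; HTRF cAMP read after 1 h detection.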

In assay [18] the target is Muscarinic acetylcholine receptor M1 (Homo sapiens) (UniProt P11229). Briefly: Cholinergic receptor muscarinic 1 (CHRM1) small molecule antagonists, cell-based qHTS assay (AID 1963588). Further: nearly all actives have a fitted effect of over 40% in size. In outline: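 CHRM1-CHO calcium-flux assay, antagonist mode. Cells were seeded 18 h, dye-loaded 1 h at 37 C and given compound for 5 min at RT, then acetylcholine was added at 50nM. FDSS fluorescence was read 3 min; 15 concentrations, three runs.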
Chain of Muscarinic acetylcholine receptor M1 (Homo sapiens) (P11229 whole entry, looked up): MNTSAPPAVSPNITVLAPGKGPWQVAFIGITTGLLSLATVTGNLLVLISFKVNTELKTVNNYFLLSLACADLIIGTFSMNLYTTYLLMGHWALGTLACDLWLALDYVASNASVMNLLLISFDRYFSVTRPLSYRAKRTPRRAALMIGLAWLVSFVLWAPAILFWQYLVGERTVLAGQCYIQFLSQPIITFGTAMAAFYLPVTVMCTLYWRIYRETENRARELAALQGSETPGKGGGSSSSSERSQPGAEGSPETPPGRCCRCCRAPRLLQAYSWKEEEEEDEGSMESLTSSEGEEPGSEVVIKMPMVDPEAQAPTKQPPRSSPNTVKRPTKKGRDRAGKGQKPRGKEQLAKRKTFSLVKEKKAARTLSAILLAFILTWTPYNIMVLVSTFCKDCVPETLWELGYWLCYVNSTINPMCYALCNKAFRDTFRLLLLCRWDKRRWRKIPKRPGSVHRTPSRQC

Assay [19] concerns the target D(2) dopamine receptor (Homo sapiens) (UniProt P14416). Briefly: Dopamine D2 receptor (DRD2) small molecule agonists, cell-based qHTS assay (AID 1963594). Further: nearly all actives have a fitted effect of over 35% in size. A digest of the protocol: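 HEK293 cells stably expressing DRD2 were cultured 24 h at 37 C, then given Ro20-1724 (0.1 mM final) and compounds for 10 min at room temperature. NKH477 (200nM) was then added for 30 min. cAMP was read by HTRF.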

Chain of KiSS-1 receptor (Homo sapiens) (Q969F8 whole entry, looked up): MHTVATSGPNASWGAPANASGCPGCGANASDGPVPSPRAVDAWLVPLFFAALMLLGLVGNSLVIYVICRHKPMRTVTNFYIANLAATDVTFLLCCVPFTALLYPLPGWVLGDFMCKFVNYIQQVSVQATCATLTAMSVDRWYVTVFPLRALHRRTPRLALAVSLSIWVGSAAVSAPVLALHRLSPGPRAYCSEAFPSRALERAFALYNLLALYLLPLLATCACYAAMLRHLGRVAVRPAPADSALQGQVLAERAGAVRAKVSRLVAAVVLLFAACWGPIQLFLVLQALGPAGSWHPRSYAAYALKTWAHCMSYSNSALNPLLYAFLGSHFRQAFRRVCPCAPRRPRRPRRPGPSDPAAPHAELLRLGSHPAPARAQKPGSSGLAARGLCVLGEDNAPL
Chain of 5-hydroxytryptamine receptor 2A (Homo sapiens) (P28223 whole entry, looked up): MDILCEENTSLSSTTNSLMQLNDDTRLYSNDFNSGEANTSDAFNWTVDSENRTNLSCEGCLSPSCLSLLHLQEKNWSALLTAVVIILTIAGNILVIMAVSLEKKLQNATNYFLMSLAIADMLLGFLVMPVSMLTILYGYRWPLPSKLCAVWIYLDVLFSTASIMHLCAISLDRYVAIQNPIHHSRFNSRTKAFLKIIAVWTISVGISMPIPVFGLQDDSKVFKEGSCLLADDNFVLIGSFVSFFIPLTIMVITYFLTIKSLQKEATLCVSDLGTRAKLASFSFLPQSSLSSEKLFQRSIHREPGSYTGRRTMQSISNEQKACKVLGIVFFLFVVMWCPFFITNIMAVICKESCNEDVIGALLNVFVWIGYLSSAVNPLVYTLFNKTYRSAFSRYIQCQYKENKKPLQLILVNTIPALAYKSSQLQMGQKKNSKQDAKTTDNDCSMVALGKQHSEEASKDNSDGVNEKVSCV
Chain of D(2) dopamine receptor (Homo sapiens) (P14416 whole entry, looked up): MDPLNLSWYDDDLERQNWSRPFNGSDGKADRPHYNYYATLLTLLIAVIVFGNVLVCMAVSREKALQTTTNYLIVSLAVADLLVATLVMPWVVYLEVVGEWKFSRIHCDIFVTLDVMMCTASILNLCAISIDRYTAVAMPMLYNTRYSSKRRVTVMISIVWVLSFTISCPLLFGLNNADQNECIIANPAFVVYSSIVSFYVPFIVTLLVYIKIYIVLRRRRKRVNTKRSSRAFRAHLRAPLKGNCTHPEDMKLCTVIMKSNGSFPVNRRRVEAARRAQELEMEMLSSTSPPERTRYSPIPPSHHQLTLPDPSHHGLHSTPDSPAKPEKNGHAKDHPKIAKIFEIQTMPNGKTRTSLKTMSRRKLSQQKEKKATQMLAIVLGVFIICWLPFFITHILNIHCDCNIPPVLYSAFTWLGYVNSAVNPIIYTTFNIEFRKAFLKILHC
Chain of Beta-2 adrenergic receptor (Homo sapiens) (P07550 whole entry, looked up): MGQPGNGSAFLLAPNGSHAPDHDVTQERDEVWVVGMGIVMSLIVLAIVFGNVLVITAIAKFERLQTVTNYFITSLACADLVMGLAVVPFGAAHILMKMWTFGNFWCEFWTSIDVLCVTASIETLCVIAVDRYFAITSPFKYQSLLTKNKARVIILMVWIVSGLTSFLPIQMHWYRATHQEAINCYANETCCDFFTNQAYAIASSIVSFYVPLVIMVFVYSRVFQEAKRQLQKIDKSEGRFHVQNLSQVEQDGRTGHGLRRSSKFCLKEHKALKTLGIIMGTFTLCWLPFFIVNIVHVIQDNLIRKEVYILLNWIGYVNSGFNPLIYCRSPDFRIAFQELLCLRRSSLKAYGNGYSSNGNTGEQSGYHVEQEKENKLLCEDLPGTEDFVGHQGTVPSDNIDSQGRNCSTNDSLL
Chain of Gonadotropin-releasing hormone receptor (Homo sapiens) (P30968 whole entry, looked up): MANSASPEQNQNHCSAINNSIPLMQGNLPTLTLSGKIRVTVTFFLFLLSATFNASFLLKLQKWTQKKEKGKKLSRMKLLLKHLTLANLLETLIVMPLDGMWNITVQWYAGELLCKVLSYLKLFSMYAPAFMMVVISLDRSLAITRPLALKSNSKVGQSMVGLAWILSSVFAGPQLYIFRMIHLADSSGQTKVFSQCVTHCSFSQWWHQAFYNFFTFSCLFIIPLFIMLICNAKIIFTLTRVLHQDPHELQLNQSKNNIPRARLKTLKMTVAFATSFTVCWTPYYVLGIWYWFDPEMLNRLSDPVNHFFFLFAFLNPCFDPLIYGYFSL

In the case of `COC(=O)c1ccc([N+](=O)[O-])cc1`, the Potency entry in [1], in [2], in assay [3], in [4], in assay [5] and in assay [6] was “inactive” throughout. Further, the Potency entry in assay [7], in assay [8], in [9], in assay [10], in [11] and in [12] was “inactive” each time. For the same molecule, the Potency entry in [13], in assay [14], in assay [15], in [16] and in assay [17] was “inactive” in each case.
Turning to `O=C1OC[C@H](Cc2cccc(O)c2)[C@H]1Cc1cccc(O)c1`, the Potency entry in [1], in assay [2], in assay [3], in assay [4], in [5] and in assay [6] was “inactive” throughout. The Potency entry in assay [7], in assay [8], in assay [9], in assay [10], in [11] and in assay [18] was “inactive” in each case. Besides, the Potency result in assay [12], in [13], in assay [16], in [19] and in [17] was “inactive” throughout.
As to `C1=C\CC/C=C\CC/C=C\CC/1`, the Potency entry in [1], in assay [2], in [3], in assay [4], in [5] and in assay [6] was “inactive” throughout. The Potency result in assay [7], in assay [8], in assay [9], in assay [10], in assay [11] and in assay [18] was “inactive” throughout. For the same molecule, the Potency result in [12], in assay [14], in assay [15], in assay [16], in assay [19] and in assay [17] was “inactive” each time.
Take `CCN(CC)C(=O)C1CN2CCc3cc(OC)c(OC)cc3C2CC1OC(C)=O` (configuration not stated): the Potency result in assay [1], in [2], in assay [3], in [4], in assay [5] and in assay [6] was “inactive” each time. Moreover, the Potency entry in assay [7], in assay [8], in [9], in assay [10], in [18] and in assay [12] was “inactive” in each case. Besides, the Potency entry in assay [13], in assay [14], in assay [15], in [16], in [19] and in assay [17] was “inactive” throughout.
`O=C1C(O)=C(O)C(=O)C(O)=C1O`: the Potency result in assay [1], in assay [2], in assay [3], in assay [4], in assay [5] and in assay [6] was “inactive” throughout. For the same molecule, the Potency entry in assay [7], in assay [8], in assay [9], in assay [18], in assay [12] and in assay [13] was “inactive” in each case. Besides, the Potency entry in assay [14], in assay [15], in assay [16] and in assay [17] was “inactive” in each case. Besides, the Potency in assay [11] is 47.7 nM (active).
As for `C[C@@H](O)[C@H]1C(=O)N2C(C(=O)O)=C(SCCN=CN)C[C@H]12`, the Potency entry in assay [1], in assay [2], in assay [3], in [4], in assay [5] and in [6] was “inactive” each time. Moreover, the Potency entry in [7], in [8], in assay [9], in assay [10], in [11] and in assay [18] was “inactive” in each case. Also, the Potency entry in [12], in [13], in assay [14], in assay [15], in assay [19] and in [17] was “inactive” in each case.
Take `CC12CCC(C(=O)C1=O)C2(C)C` (configuration not stated): the Potency result in assay [1], in assay [2], in [3], in assay [4], in [5] and in assay [6] was “inactive” in each case. The Potency entry in assay [7], in [8], in assay [9], in assay [11], in assay [18] and in assay [12] was “inactive” each time. Besides, the Potency entry in assay [13], in [14], in assay [15], in assay [16] and in assay [17] was “inactive” each time.

Source of the values: PubChem BioAssay (Tox21).
